# Results taken from PubChem BioAssay (NCATS).
# The source made the active and inactive calls. The call rests on the fitted dose curve; in most records, active means well fitted activation curve with a large enough effect; inconclusive means small, poorly fitted or top-dose-only effect; inactive means no such curve, though single readings can be large or run the other way.
# Molecular target: Cytochrome P450 3A4 (Homo sapiens) (UniProt P08684)
# Experiment: qHTS Assay for Activators of Cytochrome P450 3A4 (AID 885); further: nearly all actives have a fitted effect of over 65% in size
# Details: recombinant CYP3A4, Luciferin-PPXE luminescence, 60 min; series mostly up to 57.1 µM; activity change, positive = activation: at the top concentration
# Description: NIH Molecular Libraries Screening Centers Network [MLSCN]
# NIH Chemical Genomics Center [NCGC]
# The P450 gene superfamily is involved in the metabolism and clearance of xenobiotics. This assay used human CYP3A4 to measure the dealkylation of luciferin-6' phenylpiperazinylyl (Luciferin-PPXE; […]) to luciferin. The luciferin is then measured by luminescence after the addition of a luciferase detection reagent. Luciferin-PPXE concentration in the assay was equal to its KM for CYP3A4. Inhibitors and some substrates limit the production of luciferin, and decrease measured luminescence; activators increase the production of luciferin and luminescence.
# NCGC Assay Protocol Summary:
# Two uL of enzyme and substrate mix (final concentrations: 20nM CYP3A4, 25uM Luciferin-PPXE, 200mM KPO4) were dispensed into a white, solid bottom 1536-well microtiter plate. 23nL of compound was transferred by a pin tool. The plate was incubated at RT for 10 min. Two uL of an NADPH regeneration solution (Promega supplied reagent) was dispensed and the reaction was allowed to continue for 60 min at RT. Then the reaction was stopped by reconstituted luciferin detection buffer. After another 20 min of incubation the plate was read on the ViewLux (Perkin Elmer) at 60 sec exposure and 2x2 binning. This protocol was carried out with Promega-Glo reagents and further information can be found at http://www.promega.com/tbs/tb325/tb325.pdf. Data were normalized to the to AC100 inhibition (57 uM ketoconazole).
# Keywords: P450, CYP2D6, Luciferase, MLSMR, MLSCN, NIH Roadmap, qHTS, NCGC
# Potency means the concentration at half of the fitted maximal effect.
# Chain of Cytochrome P450 3A4 (Homo sapiens) (P08684 whole entry, looked up): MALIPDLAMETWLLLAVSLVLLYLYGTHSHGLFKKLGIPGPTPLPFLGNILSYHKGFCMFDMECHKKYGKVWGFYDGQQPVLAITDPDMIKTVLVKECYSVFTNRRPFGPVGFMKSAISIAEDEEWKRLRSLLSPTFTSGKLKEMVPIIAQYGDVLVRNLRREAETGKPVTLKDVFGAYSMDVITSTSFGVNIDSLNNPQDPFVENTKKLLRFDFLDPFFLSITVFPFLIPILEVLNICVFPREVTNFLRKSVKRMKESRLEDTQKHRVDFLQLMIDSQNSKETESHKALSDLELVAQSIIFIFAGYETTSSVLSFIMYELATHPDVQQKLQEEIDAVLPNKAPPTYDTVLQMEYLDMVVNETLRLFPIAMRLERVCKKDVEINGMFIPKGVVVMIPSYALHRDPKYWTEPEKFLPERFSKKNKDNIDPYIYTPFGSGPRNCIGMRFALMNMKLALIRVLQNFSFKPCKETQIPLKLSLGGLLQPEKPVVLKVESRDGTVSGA
SMILES,"activity change, positive = activation",Potency
Cc1ccc([N+](=O)[O-])cc1N,-31.5% (inactive),
CCCCC(CC)COC(=O)CCCCC(=O)OCC(CC)CCCC (stereo not given),-31.3% (inactive),
Oc1ccc2c(c1)OCO2,-40.3% (inactive),
ClC1=C(Cl)C2(Cl)C3C(Cl)C(Cl)CC3C1(Cl)C2(Cl)Cl (stereo not given),-89.1% (inactive),
COC(=O)/C(C)=C\CC12OC(C)(C)C3CC(C=C4C(=O)c5c(OC)c6c(c(CC=C(C)C)c5OC431)OC(C)(CCC=C(C)C)C=C6)C2=O (stereo not given),-69.3% (inactive),
COc1cc2c(cc1OC)[C@@H]1C(=O)c3ccc(OC)c(CC=C(C)C)c3OC1CO2 (stereo not given in full),-78.7% (inactive),
O=C(OC1Cc2c(O)cc(O)cc2OC1c1cc(O)c(O)c(O)c1)c1cc(O)c(O)c(O)c1 (stereo not given),-62.3% (inactive),
C[C@@]12CC[C@@H]3c4ccc(O)cc4C[C@H](CCCCCCCCCS(=O)CCCC(F)(F)C(F)(F)F)[C@H]3[C@@H]1CC[C@@H]2O (stereo not given in full),-47.3% (inactive),
CCCC/C(C)=C/[C@@H](NP(=O)(c1ccccc1)c1ccccc1)c1ccccc1,-92.9% (inactive),
Cc1cc(C)c(N)cc1C,-38.3% (inactive),
C[C@]12CC[C@@H]3C(=CCc4cc(O)ccc43)[C@@H]1CCC2=O,-68.9% [at 25.6 µM] (inactive),
CC(=O)OCc1ccc2c(c1)OCO2,-69.1% (inactive),
Cc1c2ccccc2c(C)c2c1ccc1ccccc12,-48.2% (inactive),
O=C1c2ccccc2-c2cc([N+](=O)[O-])c([N+](=O)[O-])cc21,-119% [at 11.4 µM] (inactive),
COc1cc2c(cc1O)-c1c(O)c(OC)cc3c1[C@H](C2)N(C)CC3,-46.2% (inactive),
CC(=O)[C@@H]1CC[C@@H]2[C@@H]3CCC4=CC(=O)CC[C@@]4(C)[C@H]3CC[C@]21C,,3.98 µM (active)
CC(=O)[O-].CC(=O)[O-].O.O.[Cd+2],-31.5% (inactive),
CC(=O)O[C@H]1CC[C@@]2(C)[C@@H](CC[C@H]3[C@H]2CC(=O)[C@@]2(C)[C@@H]3C[C@H]3CC(C)=CC(=O)[C@H]32)C1,,2 µM (active)
C=CCn1c(=O)n(CC=C)c(=O)n(CC=C)c1=O,-73.1% (inactive),
CC(=O)Oc1c2c(c(CC=C(C)C)c3c1C(=O)C1=CC4CC5C(C)(C)OC(C/C=C(\C)C(=O)O)(C4=O)[C@]15O3)OC(C)(CCC=C(C)C)C=C2 (stereo not given in full),-94.7% (inactive),

SMILES,"activity change, positive = activation",Potency
c1ccc2c(c1)ccc1ncccc12,-31.2% (inactive),
CN1Cc2c(ccc3c2OCO3)C2C(O)Cc3cc4c(cc3C21)OCO4 (stereo not given),,inactive
CCCc1cc2c(n1Cc1ccc(C)cc1)C(C)C1CN(C(=O)c3ccccc3)C(C)(C(=O)OC)C21 (stereo not given),-63.2% (inactive),
Nc1ccccc1C(=O)OCCc1ccccc1,-42.1% (inactive),
N[C@@H](Cc1cc(O)c(O)cc1O)C(=O)O,-37.8% (inactive),
O=P(N[C@@H](c1ccccc1)[C@@H]1C[C@H]1CO)(c1ccccc1)c1ccccc1,-53.3% (inactive),
COc1ccc2[nH]c3c(c2c1)CCN=C3C,-37.6% [at 25.6 µM] (inactive),
COC1=C[C@H]2[C@H]3Cc4ccc(OC)c(O)c4[C@@]2(CCN3C)CC1=O,-30.8% (inactive),
Cc1c(N=C=O)cccc1N=C=O,-59.8% (inactive),
CC1=C2C(=COC(C)C2C)C(=O)C(C(=O)O)=C1O (stereo not given),-74.5% (inactive),
CN1C[C@@H](CO)C=C2c3cccc4[nH]cc(c34)CC21 (stereo not given in full),-55.4% (inactive),
COc1cc2c3cc1Oc1c(OC)c(OC)cc4c1[C@@H](Cc1ccc(O)c(c1)Oc1ccc(cc1)C[C@@H]3N(C)CC2)N(C)CC4,-73.7% (inactive),
CN[C@@H](C)[C@@H](O)c1ccccc1,-103% (inactive),
COC(=O)[C@]1(C)C[C@H]1[C@H](NP(=O)(c1ccccc1)c1ccccc1)c1ccccc1,-42.9% (inactive),
c1ccc(-c2cc3c(nc2-c2ccccc2)CCNC3)cc1,-45.7% [at 11.4 µM] (inactive),
CN(C)C1C(=O)C(C(N)=O)=C(O)[C@@]2(O)C(=O)C3=C(O)c4c(O)cccc4[C@@](C)(O)C3C[C@@H]12 (stereo not given in full),-72.5% (inactive),
COC(=O)CCC(C)C1CCC2C3C(O)C[C@@H]4CC(O)CC[C@@]4(C)C3CC(O)[C@]12C (stereo not given in full),-42.7% (inactive),
COC(=O)[C@H]1[C@H](c2ccccc2)C(=O)[C@@]2(O)c3ccccc3O[C@@]12c1ccccc1,-48.2% [at 11.4 µM] (inactive),
COC(C)C(O)(C(=O)OC1=CCN2CC[C@H](O)[C@H]12)C(C)C (stereo not given in full),-33% (inactive),
COC(=O)[C@@H]1[C@@H](O)[C@@]2(O)c3c(OC)cc(OC)cc3O[C@@]2(c2ccc(OC)cc2)[C@H]1c1ccccc1,-35.6% [at 11.4 µM] (inactive),
